Read-out in test [1]: Urokinase-type plasminogen activator receptor (uPAR), PLAUR (gene 5329)
The test can be described thus: BSK_4H_uPAR: BioMAP Diversity Plus: 4H Assay for Urokinase-type plasminogen activator receptor (uPAR) Biomarker Activity (AID 2283030). As to conditions: primary human endothelial cells (HUVEC); actives raise or lower the signal. An outline of the steps:
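Primary human umbilical vein endothelial cells were exposed to chemical for 24 h before cell-surface uPAR was quantified by ELISA. Activity was fitted bidirectionally against the DMSO negative control baseline.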

Read-out in test [2]: Vascular endothelial growth factor receptor 2 (Homo sapiens) (UniProt P35968)
Description: BSK_4H_VEGFRII: BioMAP Diversity Plus: 4H Assay for Vascular endothelial growth factor receptor 2 (VEGFR2) Biomarker Activity (AID 2283031).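 For AC50: cell-surface VEGFR2 protein level quantified by ELISA.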 As to conditions: primary human endothelial cells (HUVEC); actives raise or lower the signal. An outline of the steps:
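Primary human umbilical vein endothelial cells in the BioMAP 4H system were dosed with test chemical, and 24 h later VEGFRII was measured by ELISA. Activity was fitted bidirectionally against DMSO as negative control and baseline.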

Read-out in test [3]: Vascular cell adhesion molecule 1 (VCAM1), VCAM1 (gene 7412)
The test can be described thus: BSK_4H_VCAM1: BioMAP Diversity Plus: 4H Assay for Vascular cell adhesion molecule 1 (VCAM1) Biomarker Activity (AID 2283033).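 For outcome: cell-surface VCAM-1 protein measured by ELISA.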 As to conditions: primary human endothelial cells (HUVEC); actives raise or lower the signal. Summed up:
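HUVEC, 24 h post-dose; VCAM-1 by ELISA. Bidirectional curve fit vs DMSO baseline. Parallel SRB total-protein stain (0.1% SRB after 10% TCA fixation, 560 nm) for cytotoxicity.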

Read-out in test [4]: Interferon-gamma inducible Protein 10 (IP10), CXCL10 (gene 3627)
Description: BSK_BE3C_IP10: BioMAP Diversity Plus: BE3C Assay for Interferon-gamma inducible Protein 10 (IP10) Biomarker Activity (AID 2283034). As to conditions: primary human bronchial epithelial cells; actives raise or lower the signal. Summed up:
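ELISA readout of IP-10 in BE3C system: primary human bronchial epithelial cells, 24 h post-dosing; bidirectional curve fit vs DMSO baseline.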

Read-out in test [5]: Monokine induced gamma interferon (MIG), CXCL9 (gene 4283)
The test can be described thus: BSK_BE3C_MIG: BioMAP Diversity Plus: BE3C Assay for Monokine induced gamma interferon (MIG) Biomarker Activity (AID 2283035).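 For outcome: MIG protein measured by ELISA in BE3C cultures after 24 h of dosing.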 As to conditions: primary human bronchial epithelial cells; actives raise or lower the signal. An outline of the steps:
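Dose cells (human primary bronchial epithelial), incubate 24 h, quantify MIG by ELISA, then fit concentration–response in both directions relative to DMSO control.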

Read-out in test [6]: Transforming growth factor beta 1 (TGFb1), TGFB1 (gene 7040)
The test can be described thus: BSK_BE3C_TGFb1: BioMAP Diversity Plus: BE3C Assay for Transforming growth factor beta 1 (TGFb1) Biomarker Activity (AID 2283036;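 for outcome: TGF-b1 protein level measured by ELISA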). As to conditions: primary human bronchial epithelial cells; actives raise or lower the signal. Summed up:
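Read-out: ELISA for TGF-b1 in primary human bronchial epithelial cultures, 24 h post-dose. Bidirectional curve fitting vs DMSO control; gain or loss of signal both scored.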

Read-out in test [7]: Plasminogen activator inhibitor-1 (PAI1), SERPINE1 (gene 5054)
The test can be described thus: BSK_BE3C_PAI1: BioMAP Diversity Plus: BE3C Assay for Plasminogen activator inhibitor-1 (PAI1) Biomarker Activity (AID 2283037). As to conditions: primary human bronchial epithelial cells; actives raise or lower the signal. Summed up: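 ELISA read-out of PAI-1 from human bronchial epithelial primary cells, 24 h post-dosing; bidirectional curve fit vs DMSO baseline, gain or loss of signal scored.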

Read-out in test [8]: urokinase plasminogen activator (uPA), PLAU (gene 5328)
The test can be described thus: BSK_BE3C_uPA: BioMAP Diversity Plus: BE3C Assay for urokinase plasminogen activator (uPA) Biomarker Activity (AID 2283038).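 For outcome: uPA protein level quantified by ELISA in cell cultures; uPA read one day after compound addition.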 As to conditions: primary human bronchial epithelial cells; actives raise or lower the signal. An outline of the steps:
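Human primary bronchial epithelial cells were exposed to chemical for 24 h, then uPA levels were measured by ELISA. Responses were fitted bidirectionally against DMSO as negative control and baseline. Parallel SRB staining of total protein gauged overt cytotoxicity.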

Read-out in test [9]: Urokinase-type plasminogen activator receptor (uPAR), PLAUR (gene 5329)
The test can be described thus: BSK_BE3C_uPAR: BioMAP Diversity Plus: BE3C Assay for Urokinase-type plasminogen activator receptor (uPAR) Biomarker Activity (AID 2283039).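 Note: cells exposed to compound for one day before measurement.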 As to conditions: primary human bronchial epithelial cells; actives raise or lower the signal. An outline of the steps: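 ELISA readout of uPAR on human lung primary bronchial epithelial cells, 24 h post-dosing. Bidirectional curve fit relative to DMSO vehicle baseline; gain or loss of signal both scored.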

Read-out in test [10]: Interleukin-6 (IL6), IL6 (gene 3569)
Description: BSK_CASM3C_IL6: BioMAP Diversity Plus: CASM3C Assay for Interleukin-6 (IL6) Biomarker Activity for (AID 2283040). As to conditions: primary human coronary artery smooth muscle cells; actives raise or lower the signal.

Read-out in test [11]: Tissue plasminogen activator (tPA), PLAT (gene 5327)
Description: BSK_BE3C_tPA: BioMAP Diversity Plus: BE3C Assay for Tissue plasminogen activator (tPA) Biomarker Activity (AID 2283041).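 Note: tPA level quantified by ELISA one day after compound addition.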 As to conditions: primary human bronchial epithelial cells; actives raise or lower the signal. Summed up: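 ELISA read-out of tPA on human primary bronchial epithelial cells, 24 h post-dosing; bidirectional fit vs DMSO negative control/baseline.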

Read-out in test [12]: Interleukin-8 (IL8), CXCL8 (gene 3576)
Description: BSK_CASM3C_IL8: BioMAP Diversity Plus: CASM3C Assay for Interleukin-8 (IL8) Biomarker Activity (AID 2283042).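 Note: IL-8 protein level quantified by ELISA.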 As to conditions: primary human coronary artery smooth muscle cells; actives raise or lower the signal.

Read-out in test [13]: Human Leukocyte Antigen - DR isotype (HLADR), HLA-DRA (gene 3122)
The test can be described thus: BSK_CASM3C_HLADR: BioMAP Diversity Plus: CASM3C Assay for Human Leukocyte Antigen - DR isotype (HLADR) Biomarker Activity (AID 2283043).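 Note: cell-surface HLA-DR protein level quantified by ELISA.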 As to conditions: primary human coronary artery smooth muscle cells; actives raise or lower the signal.

Read-out in test [14]: Macrophage colony-stimulating factor (MCSF), CSF1 (gene 1435)
The test can be described thus: BSK_CASM3C_MCSF: BioMAP Diversity Plus: CASM3C Assay for Macrophage colony-stimulating factor (MCSF) Biomarker Activity (AID 2283044).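 Note: M-CSF protein amount quantified by ELISA after 24 h exposure.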 As to conditions: primary human coronary artery smooth muscle cells; actives raise or lower the signal.

Read-out in test [15]: Low-density lipoprotein receptor (LDLR), LDLR (gene 3949)
Description: BSK_CASM3C_LDLR: BioMAP Diversity Plus: CASM3C Assay for Low-density lipoprotein receptor (LDLR) Biomarker Activity (AID 2283045).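 Note: LDLR protein level on the cell surface quantified by ELISA.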 As to conditions: primary human coronary artery smooth muscle cells; actives raise or lower the signal.

Read-out in test [16]: Monocyte Chemoattractant Protein-1 (MCP1), CCL2 (gene 6347)
The test can be described thus: BSK_CASM3C_MCP1: BioMAP Diversity Plus: CASM3C Assay for Monocyte Chemoattractant Protein-1 (MCP1) Biomarker Activity (AID 2283046).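 Note: MCP-1 level quantified by ELISA 24 h after dosing.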 As to conditions: primary human coronary artery smooth muscle cells; actives raise or lower the signal.

Test [17] can be described thus: BSK_CASM3C_Proliferation: Cell Proliferation Assessment in the BioMAP Diversity Plus: CASM3C Assay (AID 2283047).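 Note: sulforhodamine B total protein stain as relative cell number at 560 nm; sub-confluent cells exposed 48 h before staining; fitted both ways against DMSO so gain or loss of cell number.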 As to conditions: primary human coronary artery smooth muscle cells.
Read-out in test [18]: Monokine induced gamma interferon (MIG), CXCL9 (gene 4283)
The test can be described thus: BSK_CASM3C_MIG: BioMAP Diversity Plus: CASM3C Assay for Monokine induced gamma interferon (MIG) Biomarker Activity (AID 2283048). As to conditions: primary human coronary artery smooth muscle cells; actives raise or lower the signal.

Read-out in test [19]: serum amyloid A (SAA), SAA1 (gene 6288)
The test can be described thus: BSK_CASM3C_SAA: BioMAP Diversity Plus: CASM3C Assay for serum amyloid A (SAA) Biomarker Activity (AID 2283049).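 Note: SAA protein level quantified by ELISA.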 As to conditions: primary human coronary artery smooth muscle cells; actives raise or lower the signal.

Active and inactive are the calls of the source. Rule for the calls: active = hit-call score of the fitted dose curve at least 0.9, where 1 is the maximum; inactive = score below 0.9.

As to `OCC1CO1` (stereo not drawn), the outcome in test [1], in [2], in test [3], in test [4], in test [5] and in test [6] was inactive. For the same compound, the outcome in [7], in test [8], in test [9], in [10], in test [11] and in [12] was inactive. Further, the outcome in test [13], in [14], in test [15], in test [16], in test [17] and in [18] was inactive. Moreover, in test [19], the outcome was inactive.
`[N-]=[N+]=[N-]`: the outcome in test [1], in test [2], in test [3], in test [4], in [5] and in test [6] was inactive. Moreover, the outcome in test [7], in test [8], in [9], in test [10], in [11] and in test [12] was inactive. Further, the result in test [13], in [14], in test [15], in [16], in [17] and in test [18] was inactive. In test [19], the result was inactive.
On to `O=P(Oc1ccccc1)(Oc1ccccc1)Oc1ccccc1`, for which the AC50 in test [1] was 29.9 µM (active); in test [3], 26.8 µM (active); in [4] it was 26.3 µM (active); in test [7], 10.6 µM (active); in test [15], 29.5 µM (active); in test [17] it was 26 µM (active). Further, the result in [2], in [5], in test [6], in test [8], in test [9] and in test [10] was inactive. Further, the outcome in [11], in test [12], in test [13], in test [14], in [16] and in test [18] was inactive. For the same compound, the outcome in test [19] was inactive.
Turning to `CC(C)Nc1ccc(Nc2ccccc2)cc1`, the AC50 in test [1] is 14.4 µM (active); in test [2] it was 8.12 µM (active); in [3], 10.1 µM (active); in test [4], 6.69 µM (active); in [5], 20 µM (active); in test [6] it was 20 µM (active). Further, the half-maximal activity concentration (AC50) was 20 µM (active) in test [8]; 33.4 µM (active) in test [10]; 34.1 µM (active) in test [12]; 20 µM (active) in [13]; 20 µM (active) in [14]; 31.8 µM (active) in [15]. Moreover, the AC50 in [16] is 32.9 µM (active); in test [17], 20 µM (active); in [18], 28.2 µM (active); in test [19] it was 32.8 µM (active). Further, the outcome in [7], in test [9] and in test [11] was inactive.
Take `Nc1cc2c3c(c1)C(c1ccccc1)=N[C@@H](NC(=O)c1cccnc1)C(=O)N3CC2`: the result in test [1], in test [2], in [3], in test [4], in test [5] and in [6] was inactive. Further, the result in test [7], in test [8], in [9], in [10], in test [11] and in test [12] was inactive. Also, the result in test [13], in test [14], in test [15], in [16], in test [17] and in test [18] was inactive. Moreover, in test [19], the outcome was inactive.
For the compound `OCC(F)(F)OC(F)(F)C(F)(F)OC(F)(F)CO`, the outcome in test [1], in test [2], in [3], in [4], in [5] and in test [7] was inactive. Besides, the outcome in [8], in [9], in test [10], in [11], in [12] and in [13] was inactive. For the same compound, the result in test [14], in [15], in [16], in test [17], in test [18] and in test [19] was inactive.

In general, AC50 refers to the concentration at which the activity in the assay is half-maximal.
